The sample as a whole holds a higher share of hits than the screen did.
SF1 inhibitor: inhibitors of human nuclear receptor SF-1 | Q13285 | inhibition, % at 10 µM | CHO-K1 Gal4-SF-1 LBD luciferase reporter | actives 0.55% (n = 65,000);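 active = inhibition above the mean inhibition of all tested compounds plus 3 SD, cut at about 48% in these data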
Target sequence (Q13285 whole entry, looked up, the tested form may be a part): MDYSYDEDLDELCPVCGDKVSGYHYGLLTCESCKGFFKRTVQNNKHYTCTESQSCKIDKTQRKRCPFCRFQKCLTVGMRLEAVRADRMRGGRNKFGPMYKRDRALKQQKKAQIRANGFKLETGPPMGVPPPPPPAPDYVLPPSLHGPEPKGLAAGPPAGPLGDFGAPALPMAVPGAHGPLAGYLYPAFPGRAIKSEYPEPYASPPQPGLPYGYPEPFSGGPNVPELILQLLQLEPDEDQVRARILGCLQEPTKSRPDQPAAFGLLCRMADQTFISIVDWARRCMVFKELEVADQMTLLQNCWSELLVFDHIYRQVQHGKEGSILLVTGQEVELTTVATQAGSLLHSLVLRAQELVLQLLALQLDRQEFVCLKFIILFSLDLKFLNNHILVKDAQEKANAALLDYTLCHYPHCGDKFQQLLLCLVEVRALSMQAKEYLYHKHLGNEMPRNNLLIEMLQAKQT
Of the large screens only hits and unclear results are named; the others gave an inactive call.

COc1cccc(C(=O)N2CCN=C2SCc2cccnc2)c1OC	none
CCOc1cc(N2CCOCC2)c(OCC)cc1NC(=O)CSc1cccc[n+]1[O-]	none
CC(=O)Cc1nsc(Nc2ccc3c(c2)OCCO3)n1	none
CC(C)OC(=O)Cn1c(=O)oc2ccccc21	none
COc1cc(NC(=O)C2CC2)c(C(=O)O)cc1OC	none
O=C(CCS(=O)(=O)c1ccc(Br)cc1)N1CCN(c2ccccc2F)CC1	none
COc1ccc(CCC(=O)Nc2ccc(-c3noc(-c4ccc(OC)c(OC)c4)n3)cc2)cc1	none
Cc1cc(NC(=O)c2noc3c2CCCCC3)no1	none
O=C(c1ccc2c(c1)OCCCO2)c1cccs1	none
CCOC(=O)c1ccc(N2Cc3cc(C)c(C)cc3C2)cc1O	none
CCN(C(=O)c1cc(Cl)ccc1OC)C1CCCCC1	none
CCOC(=O)c1sc2ncn(CC(=O)N(CC)CC)c(=O)c2c1C	none
CC(=O)Oc1c(S(=O)(=O)c2ccc(C)cc2)c(C)nn1-c1ccccc1	none
COC(=O)C(C)Oc1ccc2c3c(c(=O)oc2c1)CCCCC3 (centres undefined)	none
CCCCOc1ccc(C(=O)O)cc1	none
Cn1c(=O)c2c(nc(NC(Cc3ccccc3)C(=O)O)n2Cc2ccccc2)n(C)c1=O (centres undefined)	none
COc1ccc2c(c1)sc1nc(-c3ccccc3)cn12	SF1 inhibitor 89.3
O=C(O)c1cccc(OCc2ccccc2Cl)c1	none
CCOc1ccccc1-n1c(SCC(=O)Nc2ccc(CC)cc2)nc2n[nH]c(C)c2c1=N	SF1 inhibitor 83.9
Cn1cc(C(=O)NCCN2CCN(c3ccccc3F)CC2)c2c3ccccc3n(C)c2c1=O	none
CCc1ccc2oc(-c3cc(N=Cc4cccc(OC)c4O)ccc3O)nc2c1	SF1 inhibitor 50.6
COCCn1c(C)cc(C(=O)CN2C(=O)NC3(CCCCCCC3)C2=O)c1C	none
COc1cccc(CC(NC(C)=O)C(=O)NC2CCN(c3c4c(nc5ncnn35)CCC4)CC2)c1 (centres undefined)	none
CCn1nnnc1-c1ccc(OC)c(S(=O)(=O)N2CCCCC2)c1	none
CCn1c(SCC(=O)c2ccc3c(c2)OCCO3)nnc1C(C)C	none
Cc1ccc(-c2nc(NC(=O)CSc3nnnn3-c3ccccc3)ns2)cc1	none
CCOC(=O)C1=C(Cn2cnc3ccccc32)NC(=O)NC1c1cc(C)ccc1C (centres undefined)	SF1 inhibitor 59
COc1ccc(OC)c(NC(=O)CSc2nnnn2-c2ccc3c(c2)OCO3)c1	SF1 inhibitor 90.9
Clc1ccc(OCc2nn3c(-c4ccccc4)nnc3s2)c(Cl)c1	none
CCOc1ccc(OCC)c(NC(=O)CSc2nc3c(c(=O)n(C)c(=O)n3C)n2C(C)C)c1	none
Cn1c(C(C#N)C(=O)c2ccco2)nc2ccccc21 (centres undefined)	none
O=c1c2ccccc2nc2sc3ccccc3n12	none
Cc1nn(-c2nc3ccccc3s2)c(N)c1-c1ccccc1	none
CCC(=O)NC1(C(F)(F)F)C(=O)NC(C)=C1C#N (centres undefined)	none
O=C(CSc1nnnn1-c1ccccc1)NC(=O)Nc1ccc2c(c1)OCCO2	none
COCCn1c(C)cc(C(=O)COC(=O)C23CC4CC(CC(O)(C4)C2)C3)c1C	none
COc1cccc(C(=O)N2CCN(Cc3cccc(F)c3)CC2)c1	none
CCOc1ccccc1NC(=O)c1cccc(NC(=O)c2ccco2)c1	none
CC(=O)c1sc(Nc2nc3ccc(F)cc3s2)nc1C	none
c1csc(CSc2nc3ccccc3s2)c1	none
COC(=O)c1ccc(=O)n(-c2ccc(OC)cc2)c1	none
CCOC(=O)C1CCCN(C(=O)C2CCN(S(=O)(=O)c3cnc[nH]3)CC2)C1 (centres undefined)	none
NC(=O)CSc1nnc(-c2ccoc2)o1	none
Cc1ccc(C(C)C)c(OCCNc2nc3c(c(=O)n(C)c(=O)n3C)n2C)c1	SF1 inhibitor 49
COc1ccc(Cl)c(Cn2c(NCC(C)O)nc3c2c(=O)n(C)c(=O)n3C)c1 (centres undefined)	none
Fc1ccc(-c2nnc(NC3=NCCCCC3)o2)cc1	SF1 inhibitor 62
CC(C)Cn1c(N)c(C(=O)CSc2ccc3c(c2)OCCO3)c(=O)n(C)c1=O	SF1 inhibitor 69.3
O=C(NCCn1ccc2ccccc21)c1ccc2c(c1)OCO2	none
COc1ccc(CNC(=O)C2CC(=O)N(c3ccc(OCC(=O)N4C(C)CCCC4C)cc3)C2)cc1 (centres undefined)	none
CC(C)(C)c1ccc(-c2conc2N)cc1	none
COCCOC(=O)C1=C(C)N=C2SCCC(=O)N2C1c1ccc(C(=O)OC)cc1 (centres undefined)	none
Cc1cc(NC(=O)c2ccc3c(c2)OCCO3)no1	SF1 inhibitor 51.0
CC(=O)Nc1ccc(SCC(=O)c2cc(C)n(Cc3cccs3)c2C)cc1	SF1 inhibitor 58.1
COC(=O)C1CCN(C(=O)NC(C)(C)C)CC1	none
Clc1ccc(OCCN2CCN(c3ncnc4sccc34)CC2)cc1	SF1 inhibitor 90
COCCN(CCOC)S(=O)(=O)c1ccc(C(=O)Nc2nc(-c3ccncc3)cs2)cc1	none
ClC(Br)=C(n1cnc2ccccc21)n1cnc2ccccc21	none
Cc1nc2ccc(NC(=O)Cc3cccs3)cc2s1	none
Cc1nnc(NC(=O)c2ccc(S(=O)(=O)N(C)Cc3ccccc3)cc2)o1	none
O=C(CSc1nnnn1-c1ccccc1)Nc1nsc(-c2ccc(Cl)cc2)n1	SF1 inhibitor 88
O=C(Cn1nc(Cc2cccnc2)c2ccccc2c1=O)NCc1ccc2c(c1)OCO2	none
Nc1nnnn1/N=C/C(Br)=C/c1ccccc1	SF1 inhibitor 96
COc1cccc(-c2csc(NC(=O)C3CC3)n2)c1	none
COc1cc(CC(NC(C)=O)C(=O)NC2CCN(c3nc(C)cc(C)c3C#N)CC2)cc(OC)c1 (centres undefined)	SF1 inhibitor 71.4
